From PubChem BioAssay AID1159580 (chemical genetic matrix, 2015)
Where “and” joins values, the source holds several entries; their conditions need not be identical. Identical values can stand only once. Among all 5,500 compounds or so, about 2,000 (36%) were called active. Roughly 18% stayed inconclusive and do not appear here. Cut-off read from the data, not from the text of the source: active = normalized growth mostly below about 0.91 (no sharp cut-off); inconclusive = no clear call, values can overlap the other calls; inactive = mostly above about 0.92. This is one part of the list.

Test: chemical genetic growth profiling, strain panel (AID 1159580);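 note: tested at 20 µM; growth read once vehicle control cultures reached saturation at 30 °C; 1 = growth at the plate median or of vehicle wells; lower values mean less growth of the strain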
Conditions: S. cerevisiae deletion strains, growth OD

Measured: normalized growth

COc1ccc2c(c1)c(CC(=O)OCC(=O)O)c(C)n2C(=O)c1ccc(Cl)cc1
inactive: locus YAL013W, strain DEP1, stronger effect = lower value 1.01 | locus YAL021C, strain ccr4, stronger effect = lower value 0.982 | locus YAL026C, strain drs2, stronger effect = lower value 1.01 | locus YAL030W, strain snc1, stronger effect = lower value 0.99 | locus YBL061C, strain skt5, stronger effect = lower value 1 | locus YBR009C, strain hhf1, stronger effect = lower value 0.991 | locus YBR021W, strain FUR4, stronger effect = lower value 1.01 | locus YBR023C, strain chs3, stronger effect = lower value 1.01 | locus YBR171W, strain sec66, stronger effect = lower value 0.978 | locus YBR229C, strain ROT2, stronger effect = lower value 1.02 | locus YBR231C, strain swc5, stronger effect = lower value 0.973 | locus YBR279W, strain paf1, stronger effect = lower value 1.01 | locus YCL011C, strain gbp2, stronger effect = lower value 1.02 | locus YCL016C, strain dcc1, stronger effect = lower value 1.01 | locus YCL029C, strain bik1, stronger effect = lower value 1.04 | locus YCL069W, strain vba3, stronger effect = lower value 1 | locus YCR088W, strain abp1, stronger effect = lower value 1.01 | locus YDL005C, strain med2, stronger effect = lower value 0.979 | locus YDL035C, strain GPR1, stronger effect = lower value 1.02 | locus YDL040C, strain nat1, stronger effect = lower value 0.995 | locus YDL074C, strain BRE1, stronger effect = lower value 1.01 | locus YDL101C, strain DUN1, stronger effect = lower value 1.02 | locus YDL134C, strain PPH21, stronger effect = lower value 1.02 | locus YDL185W, strain tfp1, stronger effect = lower value 1.02 | locus YDL192W, strain arf1, stronger effect = lower value 1.02 | locus YDR001C, strain nth1, stronger effect = lower value 1.01 | locus YDR069C, strain doa4, stronger effect = lower value 0.996 | locus YDR101C, strain arx1, stronger effect = lower value 1.02 | locus YDR137W, strain rgp1, stronger effect = lower value 1.02 | locus YDR150W, strain NUM1, stronger effect = lower value 1.02 | locus YDR159W, strain sac3, stronger effect = lower value 0.964 | locus YDR162C, strain NBP2, stronger effect = lower value 1.01 | locus YDR195W, strain ref2 0.939 | locus YDR297W, strain sur2, stronger effect = lower value 1 | locus YDR318W, strain mcm21, stronger effect = lower value 1.02 | locus YDR334W, strain swr1, stronger effect = lower value 1 | locus YDR335W, strain msn5, stronger effect = lower value 0.989 | locus YDR388W, stronger effect = lower value 1.01 | locus YDR392W, strain spt3, stronger effect = lower value 1.03 | locus YDR502C, strain sam2, stronger effect = lower value 1.03 | locus YEL003W, strain gim4, stronger effect = lower value 0.988 | locus YEL037C, strain rad23, stronger effect = lower value 1 | locus YEL061C, strain CIN8 (second series), stronger effect = lower value 0.995 | locus YEL061C, strain CIN8, stronger effect = lower value 1.01 | locus YER015W, strain faa2, stronger effect = lower value 1 | locus YER016W, strain bim1, stronger effect = lower value 1.01 | locus YER110C, stronger effect = lower value 1.02 | locus YER111C, strain swi4, stronger effect = lower value 0.991 | locus YER155C, strain BEM2 (second series), stronger effect = lower value 0.989 | locus YER155C, strain BEM2, stronger effect = lower value 1.01 | locus YER167W, strain BCK2, stronger effect = lower value 1.01 | locus YFR010W, strain ubp6, stronger effect = lower value 0.994 | locus YGL078C, strain dbp3, stronger effect = lower value 1.01 | locus YGL086W, strain mad1, stronger effect = lower value 1.01 | locus YGL167C, strain pmr1, stronger effect = lower value 0.987 | locus YGL173C, strain kem1, stronger effect = lower value 0.976 | locus YGL227W, strain vid30, stronger effect = lower value 0.999 | locus YGL240W, strain doc1, stronger effect = lower value 0.982 | locus YGL248W, strain PDE1, stronger effect = lower value 1.01 | locus YGL253W, strain hxk2, stronger effect = lower value 1.01 | locus YGR078C, strain PAC10, stronger effect = lower value 1.02 | locus YGR135W, strain pre9, stronger effect = lower value 1.02 | locus YGR229C, strain SMI1, stronger effect = lower value 1.02 | locus YGR252W, strain gcn5, stronger effect = lower value 0.987 | locus YHR013C, strain ard1, stronger effect = lower value 1.09 | locus YHR027C, strain rpn1, stronger effect = lower value 0.999 | locus YHR030C, strain SLT2, stronger effect = lower value 1.02 and 0.958 | locus YHR079C, strain IRE1 (second series), stronger effect = lower value 1.01 | locus YHR079C, strain IRE1, stronger effect = lower value 0.941 | locus YHR094C, strain hxt1, stronger effect = lower value 1.01 | locus YHR129C, strain ARP1, stronger effect = lower value 1 | locus YHR142W, strain chs7, stronger effect = lower value 1.01 | locus YHR200W, strain rpn10, stronger effect = lower value 1.01 | locus YIL066C, strain RNR3, stronger effect = lower value 1.02 | locus YIL073C, strain SPO22, stronger effect = lower value 1.06 | locus YIL125W, strain kgd1, stronger effect = lower value 1.01 | locus YIR030C, strain dcg1, stronger effect = lower value 1.02 | locus YJL092W, strain hpr5, stronger effect = lower value 0.981 | locus YJL095W, strain BCK1 (second series), stronger effect = lower value 1.01 | locus YJL095W, strain BCK1, stronger effect = lower value 1.05 and 0.968 | locus YJL115W, strain asf1, stronger effect = lower value 0.992 | locus YJL129C, strain trk1, stronger effect = lower value 0.979 | locus YJL134W, strain LCB3, stronger effect = lower value 1.01 | locus YJL154C, strain vps35, stronger effect = lower value 0.992 | locus YJL164C, strain tpk1, stronger effect = lower value 1.03 | locus YJL166W, strain qcr8, stronger effect = lower value 0.974 | locus YJL168C, strain set2, stronger effect = lower value 1.01 | locus YJL187C, strain SWE1 (second series), stronger effect = lower value 1.03 | locus YJL187C, strain SWE1, stronger effect = lower value 1.01 | locus YJR043C, strain POL32, stronger effect = lower value 1.03 | locus YJR066W, strain TOR1, stronger effect = lower value 0.89
